Compound activity from PubChem BioAssay.
Hits are enriched below; roughly 12% of the tested compounds scored in any of these assays.
Sfp PPTase inh = Sfp phosphopantetheinyl transferase inhibition | Q9F4F7 | Biochemical Sfp PPTase activity, qHTS | Potency, µM, for the others: largest response in the series, negative = inhibition, usual class: inhibitors | 3.5% of 310,000 active;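 also: the enzyme is Sfp with the accession as filed and its product quenches rhodamine fluorescence; 0% = enzyme reaction without inhibitor and -100% = no enzyme wells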
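Reaction rates are the 30-min fluorescence difference (ex 525, em 598 nm) in wells containing 15 nM Sfp, 5 uM rhodamine-CoA and 12.5 uM BHQ-2-YbbR at pH 7.6 with 10 mM MgCl2.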
JMJD2A Tudor inh = blocks the human JMJD2A Tudor domain. 4.4% of 390,000 active. AID 504339. Potency, µM (top dose mostly 114 µM), for inactives: top-dose activity change, negative = inhibition, usual class: inhibitors. AlphaScreen JMJD2A-Tudor / H3K4me3 peptide binding; also: % is scaled to controls: 0 for no effect and ±100 for the full control effect; nearly all actives have a fitted effect of over 50% in size
BAZ2B block = inhibitors of human BAZ2B bromodomain. Potency, µM (doses to about 114 µM), for inactives: at the top dose activity change, negative = inhibition, most hits filed as inhibitors. Q9UIF8. 4.4% of 360,000 active. AlphaScreen BAZ2B-H3K14Ac peptide displacement; also: % is scaled to controls: 0 for no effect and ±100 for the full control effect; nearly all actives have a fitted effect of over 60% in size
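In this displacement format the biotinylated H3(5-23) peptide acetylated at Lys14 serves as ligand at 50 nM, with BAZ2B at 50 nM in PBS pH 7.4 containing 0.01% Tween-20. Donor and acceptor beads are 10 ug/mL final.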
L3MBTL1 block = inhibitors of human L3MBTL1; Potency, µM (doses to about 57.1 µM), without a hit: at the top dose activity, negative = inhibition, usual class: inhibitors; Q9Y468; 0.66% of 230,000 active; AlphaScreen L3MBTL1–H3K9me1 peptide binding; AID 485360; also: % is scaled to controls: 0 for no effect and ±100 for the full control effect; nearly all actives have a fitted effect of over 60% in size
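Displacement of a biotinylated histone H3(1-15) peptide monomethylated at Lys9 (75 nM) from L3MBTL1 (50 nM) was measured by AlphaScreen after a 30 min room-temperature compound incubation; cefsulodin titration served as intraplate control.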
G9a inh = blocks human histone lysine methyltransferase G9a | G9a H3K9 monomethylation, AlphaScreen, 2 h | Potency, µM (doses to about 102 µM), without a hit: at the top dose activity, negative = inhibition, usual class: inhibitors | 8.8% of 350,000 active; also: % is scaled to controls: 0 for no effect and ±100 for the full control effect; nearly all actives have a fitted effect of over 75% in size
Target sequence (Q96KQ7 913-1193 limits assumed): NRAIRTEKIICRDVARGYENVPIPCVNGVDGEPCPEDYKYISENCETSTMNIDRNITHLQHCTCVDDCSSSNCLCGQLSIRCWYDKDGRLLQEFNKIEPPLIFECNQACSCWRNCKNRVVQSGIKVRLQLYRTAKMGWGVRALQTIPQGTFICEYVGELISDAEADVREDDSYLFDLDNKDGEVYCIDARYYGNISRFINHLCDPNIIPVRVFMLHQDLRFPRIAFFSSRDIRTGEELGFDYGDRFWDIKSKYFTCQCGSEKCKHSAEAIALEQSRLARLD
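AlphaScreen read-out: biotin-H3K9 peptide (500 nM) methylation by 20 nM enzyme with 20 uM SAM, 2 h at room temperature after 15 min compound preincubation; anti-monomethyl H3K9 antibody plus donor/acceptor beads, 10 min dark.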
HP1b chromo inh = HP1-beta chromodomain-methylated histone interaction inhibition; P83916; AlphaScreen HP1-beta / biotin-H3K9me3 peptide binding; Potency, µM (series often up to 114 µM), inactives show at the highest dose activity change, negative = inhibition, most hits filed as inhibitors; 0.56% of 390,000 active; AID 540317; also: nearly all actives have a fitted effect of over 70% in size
Target sequence (P83916 whole entry, looked up): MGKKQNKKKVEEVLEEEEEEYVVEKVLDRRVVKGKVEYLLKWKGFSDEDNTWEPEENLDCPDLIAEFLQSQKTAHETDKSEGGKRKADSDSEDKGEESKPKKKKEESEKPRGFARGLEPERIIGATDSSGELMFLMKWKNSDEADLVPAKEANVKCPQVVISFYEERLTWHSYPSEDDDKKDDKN
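AlphaScreen: HP1-beta (50 nM) preformed 30 min with biotin-H3(1-18)K9me3 peptide (50 nM) in PBS pH 7.4, 0.01% Tween-20. Compound added for 30 min at RT, then streptavidin donor/nickel chelate acceptor beads (10 ug/mL) for 30 min.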
The depositor's hits bear a star; ? = inconclusive; . = no result shown; ! = not confirmed by another sample; [ ] = another dose, or the depositor's remark. Calls follow the shape of the dose curve; as a rule, active = well fitted curve in the direction sought with a large enough effect; inconclusive = small, poorly fitted or top-dose-only effect, or another doubt; inactive = no such curve, though single readings can be large; an effect the other way counts as inactive or inconclusive. Potency is read from the fitted curve at half-maximal effect.

SMILES	Sfp PPTase inh	JMJD2A Tudor inh	BAZ2B block	L3MBTL1 block	G9a inh	HP1b chromo inh
C/C(=N\O)C(C)/[N+]([O-])=C/c1nc(C)c(C)n1O (configuration not stated)	.	7.1µM*	.	.	.	5%
COc1cc(C(=O)NCCOc2cc(C)ccc2C(C)C)cc(OC)c1OC	-2%	-15%	-10%	.	3%	50%
CC1CCN(S(=O)(=O)c2ccc3c(c2)CCN3C(=O)Nc2ccc(Br)cc2F)CC1	.	-14%	-13%	.	14%[59 µM]	37%
COC(=O)c1[nH]c(C)c(/C(O)=C2\C(=O)C(=O)N(CCN(C)C)C2c2ccc(C)o2)c1C (configuration not stated)	-9%	35µM*	-33%	5%	40µM*	8%
S=c1[nH]nc(COc2ccccc2)n1/N=C/c1cccc(Br)c1	?	?	-29%	.	8.9µM*	-5%
COCCCN=C1NN=C(c2cc(C)n(Cc3ccccc3Cl)c2C)CS1	?	?	40µM*	-13%	28µM*	?
Cc1ccc(-c2[nH]ncc2/C=N/n2c(COc3ccccc3)nc3ccccc3c2=O)cc1	21%	-18%	4%	2%	-2%[59 µM]	18%
O=C(CCn1c(=O)c2ccccc2n(CC(=O)Nc2ccc(F)cc2)c1=O)NCCc1ccccc1	.	3%	-14%	.	-2%[59 µM]	33%
Cc1c(Cl)c([N+](=O)[O-])nn1CCCC(=O)N(Cc1ccccc1)Cc1ccccc1	-16%	-22%	-39%	-16%	-34%[59 µM]	51%
CCC[C@@H]1Cc2ccccc2N1C(C)=O	.	-11%	-3%	1%	8%[0.501 µM]	53%
Cc1ccc(CNC(=O)c2ccccc2NC(=O)C2=CSCCO2)cc1	-3%	-16%	-2%	.	35%	64%
Cc1cc(C)nc(NNS(=O)(=O)c2ccc(F)c(Cl)c2)n1	.	-31%	79µM*	-5%	?	15%
c1csc(-c2nc(NCC3CCCO3)c3ccccc3n2)c1 (configuration not stated)	3%	-17%	4%	.	15%	35%
CCc1ccc2oc(=O)cc(CN3CCN(c4ccc(F)cc4)CC3)c2c1	7%	-19%	-30%	-20%	50µM*	22%
Cc1ccn2c(Nc3ccc(F)cc3)c(-c3ccc(C)o3)nc2c1	.	-10%	-7%	.	-45%[59 µM]	39%
COc1ccc2[nH]c(=O)c(CN(c3ccccc3OC)S(=O)(=O)c3ccccc3)cc2c1	4%	-21%	-32%	-4%	56µM*	37%
Cc1ccc(NC(=O)CSc2nc(=O)n(CCCN(C)C)c3c2CCC3)c(C)c1	.	-8%	-8%	12%	-27%	13%
Cc1c(C(=O)NCc2cccnc2)sc2nc(-c3ccc(F)cc3)cn12	10%	-11%	-38%	0%	45µM*	54%
O=c1[nH]c(SCc2c(F)cccc2Cl)nc2c1CCCC2	.	-28%	?	.	-25%[59 µM]	18%
O=C1C2=C(Nc3ccccc3SC2c2ccc(C(F)(F)F)cc2)c2ccccc21 (configuration not stated)	.	28µM*	.	.	11µM*	?
COc1cccc(CNC(=O)c2ccc3c(c2)S(=O)(=O)N=C2CCCCCN23)c1	5%	-10%	-15%	.	27%	25%
Cc1[nH]c2ccccc2c1C(C#N)(C#N)C1C(=O)c2ccccc2C1=O	?	13µM*	7.9µM*	?	-111%[12.7 µM]	11µM*
O=C(COc1ccc(/C=N/NC(=O)c2ccncc2)cc1)Nc1ccc([N+](=O)[O-])cc1	26%	?	-2%	.	20%[59 µM]	19%
COc1ccc(C(C)n2c(C)c3c(C)nnc(C)c3c2C)cc1 (configuration not stated)	-16%	?	89µM*!	-6%	?	-14%
CC(=O)c1ccc(NC(=O)Cn2c(-n3nc(C)cc3C)nc(C)c(C)c2=O)cc1	.	-18%	-6%	.	4µM*	40%
COc1ccc2nc(NC(=O)CNS(=O)(=O)c3cccs3)sc2c1	-2%	-27%	-7%	.	10%[12.7 µM]	1%
O=C(COc1ncnc2ccccc12)N1CCN(C(=O)c2ccco2)CC1	15%	-2%	3%	2%	-6%	26%
